Where “and” joins values, the source holds several entries; their conditions need not be identical. Equal entries are not always repeated. Where two headings read alike, the source gives them in different places.
Assays:
[1] = tested on: MKK7; details: concentration: 1 μM, replicates: in singlicate, n = 1
[2] = tested on: MKNK1; details: concentration: 1 μM, replicates: in singlicate, n = 1
[3] = tested on: MKNK2; details: concentration: 1 μM, replicates: in singlicate, n = 1
[4] = tested on: T1, MLCK; details: concentration: 1 μM, replicates: in singlicate, n = 1
T1 construct: gene MYLK3

[5] = tested on: T2, MLK1; details: concentration: 1 μM, replicates: in singlicate, n = 1
T2 construct: gene MAP3K9

[6] = tested on: MLK2; details: concentration: 1 μM, replicates: in singlicate, n = 1
[7] = tested on: MLK3; details: concentration: 1 μM, replicates: in singlicate, n = 1
[8] = tested on: MRCKA; details: concentration: 1 μM, replicates: in singlicate, n = 1
[9] = tested on: T3, MRCKB; details: concentration: 1 μM, replicates: in singlicate, n = 1
T3 construct: gene CDC42BPB

[10] = tested on: MST1R; details: concentration: 1 μM, replicates: in singlicate, n = 1
[11] = tested on: T4, MST1; details: concentration: 1 μM, replicates: in singlicate, n = 1
T4 construct: gene STK4

[12] = tested on: T5, MST2; details: concentration: 1 μM, replicates: in singlicate; n = 1
T5 construct: gene STK3

[13] = tested on: T6, MST3; details: concentration: 1 μM, replicates: in singlicate, n = 1
T6 construct: gene STK24

[14] = tested on: MST4; details: concentration: 1 μM, replicates: in singlicate, n = 1
[15] = tested on: MTOR; details: concentration: 1 μM, replicates: in singlicate, n = 1
[16] = tested on: MUSK; details: concentration: 1 μM, replicates: in singlicate, n = 1
[17] = tested on: MYLK2; details: concentration: 1 μM, replicates: in singlicate, n = 1
[18] = tested on: MYLK4; details: concentration: 1 μM, replicates: in singlicate, n = 1
[19] = tested on: MYLK; details: concentration: 1 μM, replicates: in singlicate, n = 1
[20] = tested on: MYO3A; details: concentration: 1 μM, replicates: in singlicate, n = 1
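Also: KINOMEscan kinase panel screen.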

NCCNS(=O)(=O)c1ccc(-c2ccnc3[nH]ccc23)cc1 [GSK977617]
%Inh [1]: 0% | %Inh ([2]; 1 µM): 35% and 28% | %Inh ([3]; 1 µM): 97% and 94.8% | %Inh ([4]; 1 µM): 88% and 77% | %Inh ([5]; 1 µM): 21% and 2% | %Inh ([6]; 1 µM): 21% and 18% | %Inh ([7]; 1 µM): 22% and 0% | %Inh ([8]; 1 µM): 44% and 0% | %Inh ([9]; 1 µM): 80% and 62% | %Inh ([10]; 1 µM): 21% and 16% | %Inh ([11]; 1 µM): 26% and 0% | %Inh [12]: 0% | %Inh ([13]; 1 µM): 27% and 17% | %Inh ([14]; 1 µM): 13% and 0% | %Inh ([15]; 1 µM): 29% and 12% | %Inh ([16]; 1 µM): 30% and 35% | %Inh ([17]; 1 µM): 75% and 42% | %Inh ([18]; 1 µM): 99.9% and 99.7% | %Inh ([19]; 1 µM): 74% and 59% | %Inh ([20]; 1 µM): 37% and 16%

CCc1nc(-c2cccc(C)c2)c(-c2ccnc(NCc3ccccc3)c2)s1
%Inh [1]: 0% | %Inh [2]: 1% | %Inh [3]: 0% | %Inh [4]: 0% | %Inh [5]: 0% | %Inh [6]: 0% | %Inh [7]: 0% | %Inh [8]: 0% | %Inh [9]: 0% | %Inh [10]: 8% | %Inh [11]: 4% | %Inh [12]: 0% | %Inh [13]: 4% | %Inh [14]: 0% | %Inh [15]: 12% | %Inh [16]: 12% | %Inh [17]: 0% | %Inh [18]: 0% | %Inh [19]: 0% | %Inh [20]: 0%

CC(=O)Nc1ccc(COc2ccc(Nc3ccnc4cc(-c5ccccn5)ccc34)cc2)cc1.Cl [GW440148]
%Inh [1]: 0% | %Inh [2]: 0% | %Inh [3]: 6% | %Inh [4]: 5% | %Inh [5]: 0% | %Inh [6]: 0% | %Inh [7]: 0% | %Inh [8]: 13% | %Inh [9]: 0% | %Inh [10]: 56% | %Inh [11]: 0% | %Inh [12]: 30% | %Inh [13]: 22% | %Inh [14]: 0% | %Inh [15]: 13% | %Inh [16]: 8% | %Inh [17]: 3% | %Inh [18]: 16% | %Inh [19]: 13% | %Inh [20]: 27%

Cc1nnc(-c2ccc(C)c(-c3ccc(C(=O)Nc4ccc(NS(C)(=O)=O)cc4)cc3)c2)o1 [GW702865]
%Inh [1]: 0% | %Inh [2]: 0% | %Inh [3]: 0% | %Inh [4]: 12% | %Inh [5]: 5% | %Inh [6]: 0% | %Inh [7]: 7% | %Inh [8]: 0% | %Inh [9]: 0% | %Inh [10]: 13% | %Inh [11]: 6% | %Inh [12]: 0% | %Inh [13]: 0% | %Inh [14]: 0% | %Inh [15]: 28% | %Inh [16]: 0% | %Inh [17]: 0% | %Inh [18]: 8% | %Inh [19]: 3% | %Inh [20]: 23%

CC(C)(CN)c1nc(-c2ccc(Cl)c(O)c2)c(-c2ccncc2)[nH]1.O=C(O)C(F)(F)F [SB-477794]
%Inh ([1]; 1 µM): 26% and 0% | %Inh ([2]; 1 µM): 9% and 0% | %Inh ([3]; 1 µM): 9% and 0% | %Inh ([4]; 1 µM): 0% and 14% | %Inh ([5]; 1 µM): 0% and 7% | %Inh ([6]; 1 µM): 0% and 10% | %Inh ([7]; 1 µM): 0% and 32% | %Inh ([8]; 1 µM): 46% and 35% | %Inh ([9]; 1 µM): 76% and 72% | %Inh ([10]; 1 µM): 39% and 0% | %Inh ([11]; 1 µM): 0% and 11% | %Inh [12]: 0% | %Inh ([13]; 1 µM): 0% and 1% | %Inh ([14]; 1 µM): 11% and 1% | %Inh ([15]; 1 µM): 35% and 17% | %Inh [16]: 0% | %Inh ([17]; 1 µM): 0% and 5% | %Inh ([18]; 1 µM): 0% and 6% | %Inh ([19]; 1 µM): 1% and 21% | %Inh ([20]; 1 µM): 25% and 59%

Cl.Oc1cccc(Nc2ccnc3cc(-c4ccncc4)ccc23)c1 [GW494601]
%Inh [1]: 0% | %Inh [2]: 0% | %Inh [3]: 21% | %Inh [4]: 0% | %Inh [5]: 0% | %Inh [6]: 0% | %Inh [7]: 1% | %Inh [8]: 1% | %Inh [9]: 0% | %Inh [10]: 36% | %Inh [11]: 0% | %Inh [12]: 0% | %Inh [13]: 13% | %Inh [14]: 0% | %Inh [15]: 4% | %Inh [16]: 0% | %Inh [17]: 24% | %Inh [18]: 0% | %Inh [19]: 95.9% | %Inh [20]: 40%

Cc1cccc(-c2nc(Nc3ccc4ncsc4c3)c3ccccc3n2)n1 [GW867588]
%Inh [1]: 0% | %Inh [2]: 16% | %Inh [3]: 0% | %Inh [4]: 0% | %Inh [5]: 7% | %Inh [6]: 20% | %Inh [7]: 1% | %Inh [8]: 2% | %Inh [9]: 33% | %Inh [10]: 0% | %Inh [11]: 18% | %Inh [12]: 0% | %Inh [13]: 0% | %Inh [14]: 16% | %Inh [15]: 0% | %Inh [16]: 0% | %Inh [17]: 0% | %Inh [18]: 0% | %Inh [19]: 0% | %Inh [20]: 0%

CCn1cnc2c(N)ncnc21 [GW345098]
%Inh [1]: 0% | %Inh [2]: 0% | %Inh [3]: 0% | %Inh [4]: 1% | %Inh [5]: 6% | %Inh [6]: 12% | %Inh [7]: 4% | %Inh [8]: 0% | %Inh [9]: 2% | %Inh [10]: 0% | %Inh [11]: 8% | %Inh [12]: 7% | %Inh [13]: 20% | %Inh [14]: 0% | %Inh [15]: 0% | %Inh [16]: 2% | %Inh [17]: 2% | %Inh [18]: 7% | %Inh [19]: 29% | %Inh [20]: 12%

COc1cc(Nc2nccc(N3CCC(NC(=O)c4cccc(NC(C)=O)c4)C3)n2)cc(OC)c1OC (centres unmarked) [GSK1379754]
%Inh [1]: 32% | %Inh [2]: 38% | %Inh [3]: 98.6% | %Inh [4]: 1% | %Inh [5]: 67% | %Inh [6]: 50% | %Inh [7]: 53% | %Inh [8]: 0% | %Inh [9]: 0% | %Inh [10]: 20% | %Inh [11]: 12% | %Inh [12]: 7% | %Inh [13]: 0% | %Inh [14]: 0% | %Inh [15]: 7% | %Inh [16]: 12% | %Inh [17]: 17% | %Inh [18]: 2% | %Inh [19]: 14% | %Inh [20]: 5%

c1ccc(-c2cc(-c3c[nH]nc3-c3ccccn3)ccn2)cc1 [GW576604]
%Inh [1]: 0% | %Inh [2]: 5% | %Inh [3]: 0% | %Inh [4]: 9% | %Inh [5]: 6% | %Inh [6]: 0% | %Inh [7]: 0% | %Inh [8]: 4% | %Inh [9]: 0% | %Inh [10]: 34% | %Inh [11]: 0% | %Inh [12]: 0% | %Inh [13]: 0% | %Inh [14]: 0% | %Inh [15]: 10% | %Inh [16]: 0% | %Inh [17]: 3% | %Inh [18]: 0% | %Inh [19]: 6% | %Inh [20]: 18%
